Hits are enriched below; roughly 4.1% of the tested compounds scored in any of these assays.
Peg3 promoter: reduces Peg3 promoter-driven luciferase expression in HeLa; 360,000 tested, 1.7% active; HeLa PEG-Prom luciferase reporter, luminescence, overnight; inhibition, % at 20 µM;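 active = inhibition of at least 50% at 20 µM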
TWEAK Fn14 block: TWEAK-Fn14 signaling inhibition; TWEAK-stimulated Fn14 reporter cells, luciferase luminescence, 8 h; inhibition, % at 10 µM; 360,000 tested, 2% active; in the data active = inhibition above about 50%
TRPM1 prom inh: reduces MITF-dependent TRPM1 promoter luciferase signal; SK-MEL-5 TRPM1 promoter luciferase, 24 h; inhibition, % at 12.5 µM; 330,000 tested, 0.83% active;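 active = mean inhibition across replicates of 60% or more, whatever share of single replicates reaches that level; inconclusive = some that reach 60%, reason not given; inactive = mean inhibition across replicates below 60%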
Shn3 3UTR inh: Schnurri-3 reporter inhibition in Clone20 osteoblasts; 360,000 tested, 0.52% active; Clone20 osteoblast Shn3 3'UTR firefly luciferase, 24 h; inhibition, % at 12.5 µM;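 active = mean inhibition of at least 75% with every replicate also reaching 75%; inconclusive = mean inhibition at least 75% but some replicate below; inactive = mean inhibition below 75%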
TROY signal inh: blocks TROY-dependent signaling in reporter cells | Q293 LMP1-TROYcd NF-kB luciferase reporter, 4 h | inhibition, % at 10 µM | 360,000 tested, 0.98% active | AID 1347056;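 active = compounds whose plate-normalised and pattern-corrected inhibition of the luciferase reporter signal at the single screening dose is 50% or more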
LMP1 NFkB inh: Epstein-Barr LMP1 NF-kappaB reporter inhibition. LMP1-induced NF-kappaB luciferase reporter cells, luminescence. inhibition, % at 12.5 µM. 350,000 tested, 0.69% active. AID 504558; in the data active = inhibition above about 41%; inconclusive = no clear call, values can overlap the other calls
A number is an active result; – = inactive; ? = inconclusive; · = not tested or not shown.

SMILES	Peg3 promoter	TWEAK Fn14 block	TRPM1 prom inh	Shn3 3UTR inh	TROY signal inh	LMP1 NFkB inh
Clc1cccc(Nc2ncnc3ccc(Br)cc23)c1	–	63	–	–	–	–
CC1=NN(c2ccc(Cl)cc2)C(=O)C1C(c1cccc(O)c1)c1c(C)[nH]n(-c2ccc(Cl)cc2)c1=O (stereo not drawn)	–	50	–	–	–	–
Cc1cc(N2CCN(c3ccc([N+](=O)[O-])c4cccnc34)CC2)c2ccccc2n1	106	–	76	–	–	–
O=C(O)c1sccc1S(=O)(=O)N1CCOCC1	–	–	–	–	–	–
COc1ccc(OC)c(NC(=O)c2nnn(CC(=O)Nc3ccc4c(c3)OCO4)c2N)c1	–	–	–	–	–	–
CC(C)=C(NC(=O)c1ccccc1)C(=O)NCCc1nc2ccccc2[nH]1	–	–	–	–	–	–
CCSc1ccccc1C(=O)n1nnc2ccccc21	70.1	71.8	69.1	–	–	–
CC(Oc1ccc(F)cc1)C(=O)Nc1cc(S(=O)(=O)N2CCCCC2)ccc1N1CCOCC1 (stereo not drawn)	–	–	–	–	–	–
CC(=O)c1sc2nc(C)cc(C)c2c1N	–	–	–	–	–	–
COC(CN(C(=O)CCl)C(C(=O)NC1CCCCC1)c1ccccc1C)OC (stereo not drawn)	64	–	–	–	–	–
Cc1ccc(C)c(S(=O)(=O)N(C(=O)c2ccncc2)c2ccc(OC(=O)c3ccncc3)cc2)c1	–	84	–	–	68	–
COc1ccccc1Cc1c(-c2ccco2)nc2c(C)cc(Br)cn12	98	69	·	94	–	·
CCCn1cnc2cc(NCc3cccc(OC)c3)ccc21	–	73	–	–	66	–
O=C1CCc2cc(NS(=O)(=O)c3ccc([N+](=O)[O-])cc3)cc3c2N1CCC3	–	–	–	–	–	–
O=C(Nc1ccc(N2CCOCC2)cc1)c1ccc([N+](=O)[O-])o1	102	–	–	–	–	–
COc1ccc(OC)c(-c2nnc3n2N=C(c2ccc(OC)c(OC4CCOC4)c2)CS3)c1 (stereo not drawn)	–	–	71	–	–	–
CC(C)NC(=O)N(C)C[C@H]1Oc2ccc(NC(=O)C3CC3)cc2C(=O)N([C@H](C)CO)C[C@@H]1C	–	–	–	–	–	–
O=C(Nc1ccccc1)c1cc2ccccc2o1	–	–	–	–	–	–
Cc1ccc(NS(=O)(=O)c2cc(NC(=O)C(C)Oc3ccccc3)ccc2C)c(C)c1 (stereo not drawn)	–	–	–	–	–	–
CCCc1nc2ccccc2c(C(=O)OCC(=O)Nc2cccc(S(=O)(=O)N3CCOCC3)c2)c1CC	53	61	–	–	–	–
Cc1cc(=O)n(C)c2ccccc12	–	–	–	–	–	–
CCc1nc(C)cn1S(=O)(=O)c1ccc2c(c1)OCCO2	–	–	–	–	–	–
Cn1c(=O)c2ncn(CC(=O)Nc3cccc(-c4nc5ccccc5s4)c3)c2n(C)c1=O	–	66.8	–	–	–	–
CCc1cccc2c1Sc1ccccc1CC2N1CCNCC1 (stereo not drawn)	111	–	81	–	–	–
COc1ccc(C2c3ccc4ccccc4c3Oc3ncn(CCO)c(=N)c32)cc1 (stereo not drawn)	103	–	78	–	–	–
SMILES	Peg3 promoter	TWEAK Fn14 block	TRPM1 prom inh	Shn3 3UTR inh	TROY signal inh	LMP1 NFkB inh
Cc1cccc2c1N(C)C(=O)C2=O	–	–	–	–	–	–
[C-]#[N+][C@H](O[C@@H]1O[C@H](CO)[C@@H](O)[C@H](O)[C@H]1O)c1ccccc1	–	–	·	–	–	–
CCOc1cc(/C=N/NC(=O)c2ccccc2OCc2ccc(F)cc2)ccc1O	–	–	–	–	–	–
CCOc1cc(CNCCCN2CCOCC2)cc(Br)c1OCC(=O)Nc1cccc(C(F)(F)F)c1	68.1	–	74.4	–	–	–
Cc1ccc(C(=O)N(CC(=O)NC2CCCC2)c2ccccc2Cl)s1	–	–	–	–	–	–
Clc1ccccc1/C=N/Nc1cc(N2CCOCC2)ncn1	–	–	–	–	–	–
Cn1cc(CN2CCCC(C(=O)Nc3cccc(-n4cccn4)c3)C2)cn1 (stereo not drawn)	–	–	–	–	–	–
COc1ccc([N+](=O)[O-])cc1NC(=O)C(C)OC(=O)CC1CCCC1 (stereo not drawn)	–	–	–	–	–	–
O=C1/C(=C/c2ccc(O)cc2)COc2ccccc21	–	66	–	–	–	–
Cc1ccc(C2c3[nH]c4ccccc4c3C[C@H]3C(=O)N(c4ccccc4C(=O)N4CCC[C@H]4C(=O)O)C(=O)N23)cc1 (stereo partly drawn)	–	–	–	–	–	–
Cc1nc2sc(C(N)=O)c(N)c2c2c1CCCC2	–	–	–	–	–	51
COc1ccc(/C=C/C(=O)c2ccc(O)cc2)cc1COc1ccc(F)cc1	–	55	–	–	–	–
Cc1ccc(Cn2ncc(Cl)c(Cl)c2=O)cc1	104	65	?	–	–	–
O=C(Cc1c(F)cccc1Cl)Nc1cc(S(=O)(=O)N2CCOCC2)ccc1N1CCOCC1	–	–	–	–	–	–
CCC(C)N(C(=O)CSc1nnc(COc2ccccc2F)n1N)C1CCS(=O)(=O)C1 (stereo not drawn)	–	–	–	–	–	–
CCc1ccc(OCC(=O)NC(NC(=S)Nc2ccccc2OC)C(Cl)(Cl)Cl)cc1 (stereo not drawn)	–	–	–	–	–	–
O=C(/C=C/c1ccc(O)cc1)c1ccc(O)cc1O	–	59	–	–	–	–
COc1ccc(-c2csc(N(Cc3ccccc3)C(=O)COc3ccc(Cl)cc3)n2)cc1	70.4	–	–	–	–	–
CN(C)c1ccc(Nc2ncnc3ccc(Br)cc23)cc1	–	82	–	–	–	–
N=c1c2c(-c3ccccc3)c(-c3ccccc3)n(Cc3ccco3)c2ncn1Cc1ccco1	105	–	66	–	·	–
Cc1ccc(NC(=O)c2ccc(N3CCOCC3)c([N+](=O)[O-])c2)cc1S(=O)(=O)N1CCOCC1	64.8	–	–	–	–	–
O=C(CN1CCN(C(=O)C2CCCO2)CC1)Nc1ccc(F)cc1 (stereo not drawn)	–	–	–	–	–	–
COc1ccc(C(CNC(=O)c2ccc(S(=O)(=O)N3CCCC3)cc2)N(C)C)cc1OC (stereo not drawn)	–	–	–	–	–	–
Cc1cc(C)n(/N=C/c2cc([N+](=O)[O-])ccc2O)c(=O)c1	–	–	–	–	60	–
CCN(CC)c1ccc(C=Nc2ccc(N(C)C)cc2)c(O)c1	–	58	–	–	–	–
CCN(CC)CCn1c(=N)n(CC(=O)c2ccc(Br)s2)c2ccccc21	80	–	·	–	–	·
CC(=O)Nc1ccc(C(=O)OCc2ccc(Cl)c(Cl)c2)cc1	–	94	–	–	86	–

Source: PubChem BioAssay
